We go through 40 sequences from the OligoGym collection.
Note: reference of the scale not given here.

For the first experiment, the target named is OSBPL11. Put plainly: pooled miR-30 sensor sort-seq; sequence = guide strand. Conditions: shRNA.
In turn, TTACACACATCTTCCTCTCTGT came in with a sensor-assay potency score (higher = more potent) of 0.858.

Take TTTACTTCAGCTGTAACCCGAT: the sensor-assay potency score (higher = more potent) was 0.406.

Consider TAAATTAGTTCTTTTGCTCAGT, for which the sensor-assay potency score (higher = more potent) is -0.186.

In turn, TTGTGCTTTACTTCAGCTGTAA yielded a sensor-assay potency score (higher = more potent) of -0.271.

Consider TTAAGTCTCTTTGTTGTCCTTC, for which the sensor-assay potency score (higher = more potent) was found to be 0.3.

As for TTGACTTGGTCTCCTCTGCGAT, the sensor-assay potency score (higher = more potent) is -0.7.

With TACATTCTGCATAAAATCCTGA, the sensor-assay potency score (higher = more potent) is 0.486.

TTTACCACTTTGGTCTTGCTGC yielded a sensor-assay potency score (higher = more potent) of -0.424.

Another experiment addresses OSBPL2. Described as above. To be noted: shRNA.
Turning to TAAATCTGAATCCTAAATCTTC, the sensor-assay potency score (higher = more potent) was -0.577.

TTTAAAATCTCCACTGTCCCAT had a sensor-assay potency score (higher = more potent) of -0.254.

With TTCAGGATGGTCCACACGCTGA, the sensor-assay potency score (higher = more potent) was -1.77.

Take TCTAAGTCAATCATTCCCGTGA: the sensor-assay potency score (higher = more potent) came out at 0.725.

TTAATTAGAATTACATCCTTGA returned a sensor-assay potency score (higher = more potent) of 1.08.

Regarding TTGAATGTGTCCTTCCACCTTG, the sensor-assay potency score (higher = more potent) was -0.0307.

TAGAATTACATCCTTGATCAGG gave a sensor-assay potency score (higher = more potent) of -0.471.

TTGAAGGCGATTGGCATCGTGA showed a sensor-assay potency score (higher = more potent) of -0.348.

TTCTCTCTGCTTCTCCTCCAGC had a sensor-assay potency score (higher = more potent) of -1.

As to TTTTTGTCTTGAATGTGTCCTT, the sensor-assay potency score (higher = more potent) amounted to 0.356.

TTTGTTTTTGTCTTGAATGTGT displayed a sensor-assay potency score (higher = more potent) of 0.222.

For the sequence TTTTGTCTTGAATGTGTCCTTC, the sensor-assay potency score (higher = more potent) was 0.333.

The next experiment deals with OSBPL3. The description is as above. Conditions: shRNA.
In turn, TACATTCATATAAACAATCAGG yielded a sensor-assay potency score (higher = more potent) of -0.979.

For the sequence TAAATCGAGTGTCAGTAGGTGG, the sensor-assay potency score (higher = more potent) is -1.06.

Turning to TTCTTTACAGACATCACTGAGA, the sensor-assay potency score (higher = more potent) stood at 0.168.

Turning to TCTACTTTCATTAGAAAGCTGA, the sensor-assay potency score (higher = more potent) was -0.307.

The sequence TAGAAGAATCTCTTATGCCAGC came in with a sensor-assay potency score (higher = more potent) of -0.865.

TGAAGCTATAGTATTGCTCGTA registered a sensor-assay potency score (higher = more potent) of -0.222.

In turn, TTGGAGATAACAGAACTTCCTG had a sensor-assay potency score (higher = more potent) of 0.0622.

On to TTCATCTCTGGAGTTTTCGGAT, for which the sensor-assay potency score (higher = more potent) was -0.271.

TTCTTGATGACAATCTCTCCAT had a sensor-assay potency score (higher = more potent) of -0.313.

As for TATAGTATTGCTCGTAGCCTTT, the sensor-assay potency score (higher = more potent) is -1.22.

In the case of TTGCTCTCCATACACAGGCAGA, the sensor-assay potency score (higher = more potent) is -1.4.

In turn, TTCTTCTCCGGGACTTCGCTTC had a sensor-assay potency score (higher = more potent) of 0.0582.

A further experiment addresses OSR1. Described as above. To be noted: shRNA.
With TTTGGAGTGAATATATCTGTGG, the sensor-assay potency score (higher = more potent) is -0.758.

On to TTCTTTTCTGGAGACAGCTTGG, for which the sensor-assay potency score (higher = more potent) is -0.688.

Regarding TTGAGCGCTGGAACGCTGCCTC, the sensor-assay potency score (higher = more potent) is -0.183.

In the case of TATATCTGTGGTCTCGCAGGTG, the sensor-assay potency score (higher = more potent) is 0.107.

Take TAGGACTTGGTGAAGTGGCGGC: the sensor-assay potency score (higher = more potent) was found to be 0.00529.

As for ATATCTGTGGTCTCGCAGGTGG, the sensor-assay potency score (higher = more potent) was -0.964.

On to AATATATCTGTGGTCTCGCAGG, for which the sensor-assay potency score (higher = more potent) is -1.37.

In turn, TTGGAGTGAATATATCTGTGGT displayed a sensor-assay potency score (higher = more potent) of 0.0172.
